# Measurements: ChEMBL document CHEMBL3433997, “St. Jude Leishmania screening dataset” (2016)
# Legend:
# Format in all cases: functional
# [1] = molecular target: Solute carrier family 2, facilitated glucose transporter member 1 (Homo sapiens) (UniProt P11166); test: ST_JUDE_LEISH: Cytotoxicity at 2uM final concentration against transgenic Leishmania Mexicana promastigotes LmGLUT1 that are glucose transport deficient and complemented with the human glucose transporter GLUT1. Activity is measured by DNA content using SYBR green in vitro
# Chain of Solute carrier family 2, facilitated glucose transporter member 1 (Homo sapiens) (P11166 whole entry): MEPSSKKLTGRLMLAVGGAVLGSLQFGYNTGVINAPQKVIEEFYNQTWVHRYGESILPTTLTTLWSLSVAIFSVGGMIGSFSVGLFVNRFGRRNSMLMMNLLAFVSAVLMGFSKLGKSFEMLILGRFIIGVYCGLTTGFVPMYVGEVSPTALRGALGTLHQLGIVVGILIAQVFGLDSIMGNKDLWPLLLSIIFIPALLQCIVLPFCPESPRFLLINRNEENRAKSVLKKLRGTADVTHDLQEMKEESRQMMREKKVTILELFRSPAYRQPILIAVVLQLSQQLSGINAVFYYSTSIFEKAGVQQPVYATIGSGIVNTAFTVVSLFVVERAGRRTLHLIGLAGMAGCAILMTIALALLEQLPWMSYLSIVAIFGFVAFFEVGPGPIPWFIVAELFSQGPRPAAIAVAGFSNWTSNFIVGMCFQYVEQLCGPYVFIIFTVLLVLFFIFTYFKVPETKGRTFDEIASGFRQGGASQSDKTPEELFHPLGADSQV
# [2] = molecular target: Hexose transporter 1 (Plasmodium falciparum) (UniProt O97467); test: ST_JUDE_LEISH: Cytotoxicity at 2uM final concentration against transgenic Leishmania Mexicana promastigotes LmPfHT that are glucose transport deficient and complemented with the Plasmodium falciparum hexose transporter. Activity is measured by DNA content using SYBR green in vitro
# [3] = molecular target: Glucose transporter (Leishmania mexicana) (UniProt O61059); test: ST_JUDE_LEISH: Cytotoxicity at 2uM final concentration against transgenic Leishmania Mexicana promastigotes LmGT2 that are glucose transport deficient and complemented with the L. Mexicana glucose transporter 2. Activity is measured by DNA content using SYBR green in vitro
SMILES,inhibition [1] [%],inhibition [2] [%],inhibition [3] [%]
CN1CCN(CCCN(Cc2ccc(-c3ccc(CNCCc4ccccc4)cc3)cc2)C(=O)c2cccs2)CC1,2.36,1.19,3.32
COc1ccc2[nH]c(/C=C/c3cccc4ccc(C)nc34)nc2c1,2.88,2.44,0.69
CCCCCN1C(=O)N(c2ccc(Cl)c(Cl)c2)C(N(O)C(=O)Nc2ccc(Cl)c(Cl)c2)C1(C)C (stereo unspecified),4.79,4.73,2.87
O=C(c1ccccc1[N+](=O)[O-])N(Cc1ccccc1)c1ccccn1,4.59,4.79,6.57
N#Cc1cncc(-c2nc3c(N4CCCC(N)C4)cccc3n2CCNCc2ccccc2)c1 (stereo unspecified),6.64,5.11,8.87
CN(C)CCNCc1nc(-c2ccc3c(Nc4ccc(Oc5ccccc5)cc4)ccnc3c2)cs1,-2.05,1.8,5.9
CCOC(=O)c1ccc(N2CCN(CCCNC(=O)/C(=C/C=C/c3cc4cc(Cl)c(Cl)cc4[nH]3)OC)CC2)cc1,2.48,3.47,0.57
O=C(NCCc1ccccc1)N(Cc1cccc(-c2ccc(CNCCc3ccccc3)cc2)c1)C1CCN(Cc2ccccc2)CC1,0.95,-0.75,0.12
COc1cc2c(cc1N1CC(C)NC(C)C1)N(C(=O)c1ccc(-c3ccc(-c4ncc[nH]4)cc3C)cc1)CC2 (stereo unspecified),2.21,1.1,3.39
Nc1c2c(nc3ccc(C(=O)Nc4cc(I)c(O)c(I)c4)cc13)CCCC2,1.22,1.9,1.74
CN(CC(=O)Nc1cc(C(F)(F)F)ccc1-n1cncn1)Cc1ccc2ccccc2c1,2.14,1.25,1.8
CCCCCCCCOc1ccc(N2C(N)=NC(N)=NC2(C)C)cc1,2.56,3.69,-0.03
CCN(CC)CCCNc1nccc(N(C)c2ccc(NC(=O)Nc3cc(C(F)(F)F)ccc3F)cc2)n1,11.7,9.93,11.9
CCOc1c(CNCCCCCCNCc2ccc3ccccc3c2OCC)ccc2ccccc12,3.4,4.82,1.99
O=C(Nc1ccc(-c2ccccc2)cc1)Nc1cccc(Cn2nc(Cl)c(N3CCNCC3)cc2=O)c1,0.77,2.24,4.62
COC(=O)c1ccc(CC(C)NCC(O)c2ccc(C(O)CNC(C)Cc3ccc(C(=O)OC)cc3)cc2)cc1 (stereo unspecified),-0.44,1.69,0.96
Cc1cc(N/N=C/c2ccccc2[N+](=O)[O-])c2ccc(F)cc2n1,2.1,4.11,1.62
COc1cc(CN/C(=N/c2ccc(-c3ccccc3)cc2)Nc2ccc(C#N)cc2O)cc(OC)c1,1.7,0.59,0.77
NC1=NC(Cc2ccccc2)N(c2ccc(Cl)cc2)C(N)=N1 (stereo unspecified),8.89,6.99,5.89
CN(C)CCCOC(=O)c1cc2cc(-c3ccccc3)ccc2n1S(=O)(=O)Cc1ccccc1,5.88,10.6,1.19
COc1cc(OCCCCCCON2C(=N)N=C(N)NC2(C)C)cc(OC)c1OC,7.66,8.02,6.93
CCN(CC)CCN(Cc1ccc(-c2ccc(C(F)(F)F)cc2)cc1)C(=O)Cn1nc(-c2ccc(C(F)(F)F)cc2)ccc1=O,1.46,2.04,2.83
COc1ccc(NC(=O)CCNc2cc(C)nc(NCCOc3ccccc3)n2)cc1,2.22,2.64,1.92
Cc1cc(N(C)C)nc(Nc2ccc(NC(=O)c3c(F)cccc3Cl)cc2)n1,7.36,7.84,-0.01

SMILES,inhibition [1] [%],inhibition [2] [%],inhibition [3] [%]
Cc1cc(-c2cc3nc4c(c(O)n3n2)CCCC4)c(C)o1,4.05,8.94,6.14
Nc1ccc(-c2cc(Cl)cc(Cl)c2)cc1-c1cc2ccccc2[nH]1,2.84,1.08,-0.38
CN(C)CCOc1ccc(-c2cc(-c3ccnc(N)n3)c(-c3ccc(Cl)c(O)c3)o2)cc1,1.34,1.5,2.71
CC12CCC(CN(CC(O)Cn3c4ccccc4c4cc(I)ccc43)C1)C2(C)C (stereo unspecified),2.02,2.5,0.07
CCCCNc1c(CC)c(C)c(C#N)c2nc3ccccc3n12,29.1,51.4,21.8
CC(CNCc1cn(Cc2cc(Br)cc(Br)c2)c2ccccc12)CNc1cc(=O)c2ccccc2[nH]1 (stereo unspecified),0.59,1.26,1.07
CS(=O)(=O)c1ccc(CCNCc2ccc(-c3ccc(CN(C(=O)c4ccc(Cl)nc4)C4CCN(Cc5ccccc5)CC4)cc3)nc2)cc1,4.37,3.39,1.67
Oc1cccc(-c2nc(-c3ccccc3)c(-c3ccc4oc5ccc(-c6[nH]c(-c7cccc(O)c7)nc6-c6ccccc6)cc5c4c3)[nH]2)c1,3.36,2.88,2.11
O=C(Nc1cccc(CN2CCCN(Cc3ccccc3)CC2)c1)c1cc2ccccc2s1,1.27,1.24,-4.49
O=C(Nc1cccc(Cl)c1)OC1CCCN2CCCCC12 (stereo unspecified),10.8,10.6,9.42
O=C(c1cccc(-c2ccc(-c3nc4cc(F)ccc4[nH]3)s2)c1)N1CCCCC1CN1CCC(O)C1 (stereo unspecified),2.59,1.6,1.75
COc1cccc(Nc2nc(NCCO)c3ccccc3n2)c1,14.8,15,5.17
Oc1ccc(CCNc2nc(NCCOc3ccccc3-c3ccccc3)nc(N3CCNCC3)n2)cc1,1.26,0.85,1.75
NS(=O)(=O)c1cccc(Nc2nccc(-c3cnn4ncccc34)n2)c1,50.6,76.5,64.8
COc1cccc2c(O)c(CNC3CCCCC3)ccc12,-0.95,-0.26,1.11
CC(C)CNc1nc(N)nc2ccc3c(ccn3CC(C)C)c12,1.7,-0.47,-0.02
CC(=O)Nc1ccc(C(=O)Nc2cccc(-c3ccc(-c4nc5ccccc5[nH]4)cc3)c2)cn1,4.19,3.31,5.92
CCCNC[C@@H](O)[C@H](Cc1ccccc1)NC(=O)c1cc(NCC)cc(N2CCCC2=O)c1,1.25,2.29,0.72
Cc1c(CNCCCNc2nc3ccccc3[nH]2)[nH]c2cc(Cl)cc(Cl)c12,25.5,49.4,41.6
COc1ccc(C=NNc2cc(C)nc3ccc(OC)cc23)c(OC)c1,8,7.55,2.56
COc1cccc(CCc2cccc(CNC(C)=O)c2)c1,5.81,4.65,5.68
Cc1ccc(S(=O)(=O)n2nccc2-c2c(-c3ccc(Cl)cc3)noc2C)cc1,3.44,3.35,2.23
CCOC(=O)NC1=NC(=N)N(OCCCOc2cc(Cl)c(Cl)cc2Cl)C(C)(C)N1,-0.21,-0.15,1.91
Nc1nc(N)c2c(ccc3c2ccn3CCCF)n1,1.79,5.24,0.69

SMILES,inhibition [1] [%],inhibition [2] [%],inhibition [3] [%]
CO/C(=C\C=C\c1cc2cc(Cl)c(Cl)cc2[nH]1)C(=O)NCCN1CCCCC1,0.85,1.14,0.35
Cc1ccc(CNC(=O)[C@H](Cc2ccccc2)Nc2cc(C)nc(NCc3ccccc3C)n2)cc1,5.69,5.01,2.6
N#Cc1ccc(NC(=O)N2CCCN(CCCCCNC(=O)/C=C/c3ccc(Cl)c(Cl)c3)CC2)cc1,1.89,1.77,5.16
CN1CCC(C(=O)Nc2ccc(-c3ccc(-c4nc5ccccc5[nH]4)cc3)cc2)CC1,2.95,1.48,0.83
CC(C)NCc1ccc(-c2ccc(NC(=O)c3ccc(C#N)cc3)cc2)cc1,3.05,3.73,4.89
O=C(Nc1ccc([N+](=O)[O-])cc1O)Nc1ccccc1Oc1ccccc1,-1.52,-0.84,-0.04
O=C(/C=C/c1ccc(Cl)cc1)NCCCCCN1CCCC(C(=O)Nc2ccc(Cl)cc2)C1 (stereo unspecified),3.89,5.61,3.7
Cc1ccc(S(=O)(=O)N2CCCN(C(=O)c3cc(-c4ccccc4)[nH]n3)CC2)cc1,-1.48,0.45,0.04
O=C(CC(=O)C(F)(F)F)c1ccc2c(c1)OCO2,1.45,1.74,2.14
Cc1cc(NCCC(=O)Nc2ccccc2)nc(NCC2CCCCC2)n1,5.97,3.39,3.6
CCC[C@@H]([C@@H](CC(C)C)C(=O)N[C@H](C(=O)Nc1nccs1)C(C)(C)SCCNC(=O)OCC)N(O)C=O,2.68,4.73,3.58
Cc1ccc(NC(=O)Nc2ccc(Br)cc2)cc1OCCN(C)C,5.98,3.65,2.82
COc1ccc(Nc2nc(N/N=C/c3ccc(O)cc3)nc(Nc3ccc([N+](=O)[O-])cc3)n2)cc1,1.19,2.44,0.87
CC(C)Sc1nc2c(c(=O)n1CCc1ccccc1)C1(CCCCC1)Cc1ccccc1-2,-1.26,-1.14,-0.83
Cc1cccc2nc(-c3ccc(-c4ccc(CN5CCN(c6ccncc6)CC5)cc4)s3)[nH]c12,2.98,2.29,1.09
c1cc(CN2CCN(CCN3CCOCC3)CC2)cc(-c2csc(-c3nc4ccccc4[nH]3)c2)c1,5.51,5.16,4.63
Fc1ccc2[nH]c(-c3ccc(-c4cccc(CN5CCC(CCN6CCCCC6)CC5)c4)cc3)nc2c1,2.93,1.77,0.37
O=C(N1CCN(c2ccnc3cc4c(cc23)N(Cc2ccccc2)CC4)CC1)C(F)(F)F,2.23,3.24,4.39
CC(C)c1sc(-c2ccc(C(C)(C)C)cc2)nc1C(=O)NCCCN1CCCC1=O,1.02,1.22,1.9
COC(=O)c1cccc(CNCc2cccc(-c3cccc(-c4nc5ccccc5[nH]4)c3)c2)c1,1.94,3.05,2.93
NCC1CCCN1Cc1ccc(-c2ccc(-c3nc4ccccc4[nH]3)s2)cc1 (stereo unspecified),-0.41,-0.71,-0.41
Cc1ccccc1C1CCN(C2CCC(NC(=O)C3=Cc4cc(Cl)ccc4OC3)CC2)CC1 (stereo unspecified),-3.31,2.37,1.59
COc1cc2nc(N3CCC(CNC(=O)c4ccc(-c5ccc(C#N)cc5)cc4)CC3)nc(N)c2cc1OC,1.64,1.87,1.74
C=CCc1cc(OC)ccc1OCCCOc1c(C)nc(N)nc1N,78.2,77.6,65.3
